Experimental data: the supplement of paper PMC4466140

What was measured:
Assay in all cases: SPOT peptide array binding signal intensity (averaged, normalized) (arbitrary units (background-subtracted, floor 0; scale differs between SH3 domains)); higher = stronger binding of the SH3 domain to the peptide
[1] = target: AgAbp1
Summary of the method: (§1)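 Spot intensities were captured after detection with anti-GST antibody, an HRP-linked anti-mouse secondary and luminol, and quantified with Genespotter. The probes were GST-fused SH3 domains from four yeast species, produced in E. coli BL21(DE3), purified on glutathione Sepharose and incubated at 10 μg/ml overnight at 4°C on cellulose-bound synthetic 15-mer peptides with cysteines replaced by serines. Binding signal is the normalized, background-subtracted spot intensity averaged over replicates, and its arbitrary units differ between domains.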

[2] = target: AgBbc1
Summary of the method: as §1

[3] = target: AgBem1-D1
Summary of the method: as §1

[4] = target: AgBzz1-D1
Summary of the method: as §1

[5] = target: AgBzz1-D2
Summary of the method: as §1

[6] = target: AgCyk3
Summary of the method: as §1

[7] = target: AgFus1
Summary of the method: as §1

[8] = target: AgHof1
Summary of the method: as §1

[9] = target: AgHse1
Summary of the method: as §1

[10] = target: AgLsb1
Summary of the method: as §1

[11] = target: AgLsb4
Summary of the method: as §1

[12] = target: AgMyo5
Summary of the method: as §1

[13] = target: AgNbp2
Summary of the method: as §1

[14] = target: AgRvs167
Summary of the method: as §1

[15] = target: AgSho1
Summary of the method: as §1

[16] = target: AgSla1-D1-D2
Summary of the method: as §1

[17] = target: AgSla1-D3
Summary of the method: as §1

[18] = target: CaAbp1-D1
Summary of the method: as §1

[19] = target: CaAbp1-D2
Summary of the method: as §1

[20] = target: CaBbc1
Summary of the method: as §1

[21] = target: CaBem1-D1
Summary of the method: as §1

[22] = target: CaBzz1-D1
Summary of the method: as §1

[23] = target: CaBzz1-D2
Summary of the method: as §1

[24] = target: CaCyk3
Summary of the method: as §1

[25] = target: CaFus1
Summary of the method: as §1

[26] = target: CaHof1
Summary of the method: as §1

[27] = target: CaHse1
Summary of the method: as §1

[28] = target: CaLsb1
Summary of the method: as §1

[29] = target: CaLsb4
Summary of the method: as §1

[30] = target: CaMyo5
Summary of the method: as §1

[31] = target: CaNbp2
Summary of the method: as §1

[32] = target: CaRvs167
Summary of the method: as §1

[33] = target: CaRvs167-3
Summary of the method: as §1

[34] = target: CaSho1
Summary of the method: as §1

[35] = target: CaSla1-D1-D2
Summary of the method: as §1

[36] = target: CaSla1-D3
Summary of the method: as §1

[37] = target: ScAbp1
Summary of the method: as §1

[38] = target: ScBbc1
Summary of the method: as §1

[39] = target: ScBem1-D1
Summary of the method: as §1

[40] = target: ScBzz1-D1
Summary of the method: as §1

[41] = target: ScBzz1-D2
Summary of the method: as §1

[42] = target: ScCyk3
Summary of the method: as §1

[43] = target: ScFus1
Summary of the method: as §1

[44] = target: ScHof1
Summary of the method: as §1

[45] = target: ScHse1
Summary of the method: as §1

[46] = target: ScLsb1
Summary of the method: as §1

[47] = target: ScLsb2
Summary of the method: as §1

[48] = target: ScLsb3
Summary of the method: as §1

[49] = target: ScLsb4
Summary of the method: as §1

[50] = target: ScMyo3
Summary of the method: as §1

[51] = target: ScMyo5
Summary of the method: as §1

[52] = target: ScNbp2
Summary of the method: as §1

[53] = target: ScPex13
Summary of the method: as §1

[54] = target: ScRvs167
Summary of the method: as §1

[55] = target: ScSho1
Summary of the method: as §1

[56] = target: ScSla1-D1-D2
Summary of the method: as §1

[57] = target: ScSla1-D3
Summary of the method: as §1

[58] = target: SpAbp1-D1
Summary of the method: as §1

[59] = target: SpBbc1
Summary of the method: as §1

[60] = target: SpBzz1-D1
Summary of the method: as §1

[61] = target: SpBzz1-D2
Summary of the method: as §1

[62] = target: SpCyk3
Summary of the method: as §1

[63] = target: SpHof1
Summary of the method: as §1

[64] = target: SpHof1-2
Summary of the method: as §1

[65] = target: SpHof1-3
Summary of the method: as §1

[66] = target: SpHse1
Summary of the method: as §1

[67] = target: SpLsb1
Summary of the method: as §1

[68] = target: SpLsb4
Summary of the method: as §1

[69] = target: SpMyo1
Summary of the method: as §1

[70] = target: SpNbp2
Summary of the method: as §1

[71] = target: SpPex13
Summary of the method: as §1

[72] = target: SpRvs167
Summary of the method: as §1

[73] = target: SpSla1-D1-D2
Summary of the method: as §1

[74] = target: SpSla1-D3
Summary of the method: as §1

SRQAIPPPVPNRPGG
SPOT peptide array binding signal intensity [1]: ≤ 0
SPOT peptide array binding signal intensity [2]: 1960
SPOT peptide array binding signal intensity [3]: 0.5
SPOT peptide array binding signal intensity [4]: 280
SPOT peptide array binding signal intensity [5]: 15
SPOT peptide array binding signal intensity [6]: ≤ 0
SPOT peptide array binding signal intensity [7]: ≤ 0
SPOT peptide array binding signal intensity [8]: 39.2
SPOT peptide array binding signal intensity [9]: 40
SPOT peptide array binding signal intensity [10]: 1770
SPOT peptide array binding signal intensity [11]: 1590
SPOT peptide array binding signal intensity [12]: 74.5
SPOT peptide array binding signal intensity [13]: 106
SPOT peptide array binding signal intensity [14]: 362
SPOT peptide array binding signal intensity [15]: ≤ 0
SPOT peptide array binding signal intensity [16]: ≤ 0
SPOT peptide array binding signal intensity [17]: 3.5
SPOT peptide array binding signal intensity [18]: 156
SPOT peptide array binding signal intensity [19]: 8.5
SPOT peptide array binding signal intensity [20]: 3020
SPOT peptide array binding signal intensity [21]: 30
SPOT peptide array binding signal intensity [22]: 2510
SPOT peptide array binding signal intensity [23]: 346
SPOT peptide array binding signal intensity [24]: 359
SPOT peptide array binding signal intensity [25]: 23
SPOT peptide array binding signal intensity [26]: 1
SPOT peptide array binding signal intensity [27]: 101
SPOT peptide array binding signal intensity [28]: 3.75
SPOT peptide array binding signal intensity [29]: 2960
SPOT peptide array binding signal intensity [30]: 2
SPOT peptide array binding signal intensity [31]: 50.5
SPOT peptide array binding signal intensity [32]: 1340
SPOT peptide array binding signal intensity [33]: ≤ 0
SPOT peptide array binding signal intensity [34]: 8
SPOT peptide array binding signal intensity [35]: 201
SPOT peptide array binding signal intensity [36]: 0.75
SPOT peptide array binding signal intensity [37]: 16
SPOT peptide array binding signal intensity [38]: 802
SPOT peptide array binding signal intensity [39]: ≤ 0
SPOT peptide array binding signal intensity [40]: 23
SPOT peptide array binding signal intensity [41]: 6
SPOT peptide array binding signal intensity [42]: 1
SPOT peptide array binding signal intensity [43]: ≤ 0
SPOT peptide array binding signal intensity [44]: 10
SPOT peptide array binding signal intensity [45]: ≤ 0
SPOT peptide array binding signal intensity [46]: 1620
SPOT peptide array binding signal intensity [47]: 1320
SPOT peptide array binding signal intensity [48]: 3290
SPOT peptide array binding signal intensity [49]: 2540
SPOT peptide array binding signal intensity [50]: 371
SPOT peptide array binding signal intensity [51]: 220
SPOT peptide array binding signal intensity [52]: 304
SPOT peptide array binding signal intensity [53]: 1830
SPOT peptide array binding signal intensity [54]: 1980
SPOT peptide array binding signal intensity [55]: 32
SPOT peptide array binding signal intensity [56]: 695
SPOT peptide array binding signal intensity [57]: 9.5
SPOT peptide array binding signal intensity [58]: 17
SPOT peptide array binding signal intensity [59]: 723
SPOT peptide array binding signal intensity [60]: 760
SPOT peptide array binding signal intensity [61]: 59.5
SPOT peptide array binding signal intensity [62]: 3
SPOT peptide array binding signal intensity [63]: ≤ 0
SPOT peptide array binding signal intensity [64]: ≤ 0
SPOT peptide array binding signal intensity [65]: 126
SPOT peptide array binding signal intensity [66]: ≤ 0
SPOT peptide array binding signal intensity [67]: 1260
SPOT peptide array binding signal intensity [68]: 4790
SPOT peptide array binding signal intensity [69]: 120
SPOT peptide array binding signal intensity [70]: ≤ 0
SPOT peptide array binding signal intensity [71]: ≤ 0
SPOT peptide array binding signal intensity [72]: 2220
SPOT peptide array binding signal intensity [73]: 5
SPOT peptide array binding signal intensity [74]: ≤ 0
